Screening results (PubChem BioAssay)
The list is not random: actives were taken first. Their share in the collection is about 7.4%.
Rab9 prom act – activators of Rab9 promoter. Huh7 Rab9 promoter-luciferase reporter, luminescence, 24 h. Potency, µM (titrated, usually from 9.22 µM), inactives show at the highest dose activation, negative = inhibition, hits mostly activators. 2.8% of 320,000 active; note: % of control where 0% means no effect; nearly all actives have a fitted effect of over 60% in size
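Cells were plated at 1500 per well in reduced-serum medium with 10% FBS and left 2 h. Compound in DMSO was then added for 24 h at 37 °C. Reporter signal was read by luminescence after 10 min with luciferase detection reagent.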
Luc counter – blocks Kinase-Glo luciferase, a counter-screen artifact; Q27757; Kinase-Glo luciferase, ATP luminescence, 8 min; Potency, µM (doses to about 38.3 µM), without a hit: top-dose activity change, negative = inhibition, hits mostly inhibitors; AID 1379; 0.28% of 200,000 active; note: % is set by controls: 0 for no effect and ±100 for the full control effect; nearly all actives have a fitted effect of over 60% in size
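Recombinant Kinase-Glo luciferase, 10 uM ATP (linear range), luciferin; imidazole pH 7.2 / KCl / MgCl2 / Tween / BSA buffer; 8 min RT; luminescence.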
ELG1 genotoxic – induces genotoxicity in HEK293T cells with luciferase-tagged ELG1. AID 504466. Potency, µM (top dose mostly 46 µM), without a hit: at the highest dose activity change, positive = activation, hits mostly activators. HEK293T ELG1-luciferase reporter, luminescence, 16 h. 1.3% of 330,000 active; note: % of control where 0% means no effect; nearly all actives have a fitted effect of over 60% in size
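Reporter readout depends on ELG1 protein level, which increases with genetic stress. After 16 hr compound exposure at 37 °C, luciferase activity was quantified using ONE-Glo.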
NPC1 promoter act – activates the NPC1 promoter. Huh7 NPC1 promoter luciferase reporter, 24 h. 2.4% of 320,000 active. Potency, µM (series often up to 9.22 µM), for inactives: at the highest dose activation, hits mostly activators; note: % of control where 0% means no effect; nearly all actives have a fitted effect of over 60% in size
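NPC1 promoter–luciferase Huh7 cells; 24 h compound; luminescence.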
SMN2 splice up – SMN2 splice variant enhancement | HEK293 SMN2-luciferase splicing reporter, luminescence, 30-36 h | Potency, µM (titrated, usually from 46.1 µM), without a hit: at the top dose activity change, positive = activation, most hits filed as activators | 2.8% of 210,000 active | AID 1458; note: % of control where 0% means no effect; nearly all actives have a fitted effect of over 55% in size
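HEK293 cells carry an SMN2 […]–luciferase reporter in which exon 7 inclusion puts luciferase in frame. Cells were plated 10-12 h before compound addition, then incubated 30-36 h at 37C. ONE-Glo luminescence was read; sodium butyrate at 4.5 mM final served as control.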
FLuc modulator – firefly luciferase modulation, counter-screen for miR-21 project | purified FLuc, Km substrates, luminescence inhibition | 6.9% of 360,000 active | Potency, µM (series often up to 57.5 µM), for the others: top-dose activity change, negative = inhibition, actives largely listed as inhibitors;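 note: plate controls were vehicle for no effect and reference inhibitor for full effect; nearly all actives have a fitted effect of over 55% in size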
Target sequence (P08659 whole entry, looked up): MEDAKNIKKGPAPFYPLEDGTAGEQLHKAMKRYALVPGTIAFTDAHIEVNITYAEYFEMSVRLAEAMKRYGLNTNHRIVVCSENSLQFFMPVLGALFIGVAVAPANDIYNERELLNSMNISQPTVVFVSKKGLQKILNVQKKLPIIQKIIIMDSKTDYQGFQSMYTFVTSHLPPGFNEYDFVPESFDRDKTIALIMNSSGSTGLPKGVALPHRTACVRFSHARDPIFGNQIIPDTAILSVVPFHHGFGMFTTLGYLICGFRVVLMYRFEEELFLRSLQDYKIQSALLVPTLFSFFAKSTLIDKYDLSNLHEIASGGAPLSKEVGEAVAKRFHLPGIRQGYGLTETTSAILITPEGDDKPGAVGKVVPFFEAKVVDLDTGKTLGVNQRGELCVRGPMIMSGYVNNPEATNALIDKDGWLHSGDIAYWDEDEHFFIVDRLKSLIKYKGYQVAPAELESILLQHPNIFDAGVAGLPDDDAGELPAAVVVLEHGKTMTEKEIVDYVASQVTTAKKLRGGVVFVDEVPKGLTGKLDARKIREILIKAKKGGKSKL
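Purified P. pyralis luciferase (10nM final) with 10uM D-luciferin and 10uM ATP (Km levels) in 50mM Tris acetate pH 7.5, 10mM Mg acetate, 0.01% Tween-20, 0.05% BSA; qHTS 6-point titration, ~60 µM downward; luminescence read.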
* = called active by the depositor; u = inconclusive; x = no result given; [ ] = another dose, or the depositor's remark. Calls come from the whole dose curve; as a rule, active = well fitted curve in the direction sought with a large enough effect; inconclusive = small, poorly fitted or top-dose-only effect, or another doubt; inactive = no such curve, though single readings can be large; an effect the other way counts as inactive or inconclusive. Potency is the fitted concentration of half-maximal effect.

SMILES | Rab9 prom act | Luc counter | ELG1 genotoxic | NPC1 promoter act | SMN2 splice up | FLuc modulator
Cc1ccc(CCNC(=O)c2ccc(Cn3c(=O)c4cccn4c4cccnc43)cc2)cc1 | x | x | x | x | x | 2%
C/C(=N\Nc1cc(N2CCOCC2)ncn1)c1cccc([N+](=O)[O-])c1 | 21% | -5% | 1% | 18% | 11µM* | -18%
C=CCSC1=N/C(=C\c2sccc2C)C(=O)S1 | 1% | -4% | -6% | -8% | 0% | -13%
C/C(O)=C1\C(=O)[C@@H]2[C@H]3c4c[nH]c5cccc(c45)C[C@H]3C(C)(C)N2C1=O | x | x | x | x | -5% | x
COc1ccc(NC(=O)Cc2c(F)cccc2Cl)cc1 | 22% | -1% | u | 20% | u | u
Oc1ccccc1/C=N/Nc1cccc2cccnc12 | 13% | -17% | u | u | u | 1.5µM*
N#Cc1ccc2c(c1)C[C@]1(c3ccsc3)OC3=C(C(=O)OC4(CCCCC4)C3)C2O1 | -8%[1.84 µM] | x | x | -1%[1.84 µM] | x | u
O=c1c2ccccc2nc2oc3ccccc3n12 | 1.6µM* | x | 10µM* | 1.6µM* | x | 7.6µM*
COc1cc(/C=N/NC(=O)c2ccccc2O)ccc1OC(=O)CC1SC(=O)NC1=O (stereo not given) | 1% | x | 3% | 1% | x | 17µM*
Cc1ccc(N=C2C(=O)Nc3ccc(C)c(Br)c32)cc1 | 0% | x | -3% | 2% | x | 12µM*
O=C(CSc1nc(-c2ccccc2)[nH]c1-c1ccccc1)Nc1ccc2c(c1)OCCO2 | x | x | x | x | -2% | 9.5µM*
Cc1c(-c2ccccc2)n(-c2ccccc2O)c2nc3c(c(=O)n(C)c(=O)n3C)n12 | x | x | x | x | -3% | -19%
Fc1ccc(/C=N/Nc2nc3ccccc3[nH]2)cc1F | 29% | 1% | 10% | u | 12% | 12µM*
CCS(=O)(=O)N1Cc2ccccc2CC1C(=O)Nc1cccc(C)c1 (stereo not given) | 27% | 0% | 15% | u | u | 24µM*
O=S(=O)(Nc1cccc(-c2ccc(N3CCCC3)nn2)c1)c1ccccc1C(F)(F)F | x | x | x | x | x | 17µM*
CCOc1ccc2nc(NC(=O)CCn3cccc3)sc2c1 | 20% | -2% | 1% | 15% | 12% | u
COc1cc(OC)c(NC(=O)c2ccc3c(Cl)c4c(nc3c2)CCCC4)cc1Cl | x | x | x | x | -4% | -1%
CCOC(=O)Cc1csc(NC(=O)c2ccc(F)cc2)n1 | 0% | x | -4% | -3% | x | u
CC1CCCCN1C(=O)c1cc(-c2ccc3c(c2)OCO3)on1 (stereo not given) | 0.89µM* | x | 12µM* | 0.63µM* | x | 3.8µM*
CC(=O)N1c2ccccc2C(=O)C1N1CCN(c2cc(Cl)ccc2C)CC1 (stereo not given) | x | x | x | x | x | -10%
Nc1ccccc1Nc1cc(-c2cccc(Cl)c2)nn1-c1ccccc1 | 3% | -1% | 1% | 6% | 12% | 27µM*
O=S(=O)(O)c1cc(N=Nc2cccc3ccccc23)c(O)c2ncccc12 | x | -12%[7.66 µM] | x | x | -8%[9.22 µM] | x
CCCc1cc(C(=O)NNC(=S)Nc2cccc(C)c2)cs1 | 2.5µM* | -4% | 9% | u | 5.6µM* | 11µM*
O=C(/C=C/c1ccccc1[N+](=O)[O-])NNC(=O)c1ccncc1 | 2% | x | 0% | 4% | x | x
COc1cccc(C(=O)Nc2ccccc2N2CCCC2)c1 | -6% | -2% | -1% | 0% | -18% | 3%
SMILES | Rab9 prom act | Luc counter | ELG1 genotoxic | NPC1 promoter act | SMN2 splice up | FLuc modulator
O=C(CCn1c(=O)c2cccn2c2ccc(F)cc21)NCCc1ccc(Cl)cc1 | x | x | x | x | x | 0%
O=C(Oc1ccccc1F)c1ccc2c(=O)n3c(nc2c1)CCC3 | 2% | x | 1% | -1% | x | 15µM*
COc1ccc(-c2nnc(NC(=O)C3CCCO3)s2)cc1 (stereo not given) | 4µM* | -7% | u | 2.5µM* | 24% | 12µM*
Cc1cccc(NC(=S)NCc2ccc3c(c2)OCO3)c1 | -9% | -2% | 1% | -2% | 25% | -1%
O=C(N=C1c2ccccc2CN1c1ccc(F)c(Cl)c1)c1cccnc1Cl | u | -13% | u | u | 11µM* | 15µM*
CC(C)OCCOc1ccc2oc(-c3ccco3)cc(=O)c2c1 | u | x | 8% | u | x | 24µM*
COc1ccc(NC(=O)CSCC(=O)N=c2sccn2C)cc1 | 6% | x | 6% | 1% | x | 4%
O=C(COc1ccc2ccccc2c1)NC1=NCCS1 | u | -5% | 8% | 4.5µM* | 9% | 4.8µM*
Cc1ccc2c(CC(=O)NCc3ccccc3)coc2c1C | x | x | x | x | -8% | 0%
N/C(=N\OC(=O)c1ccc2c(c1)OCO2)c1ccc([N+](=O)[O-])cc1 | u | -8% | u | u | 26% | u
Clc1ccsc1-c1ccc2ccccc2n1 | u | -11% | u | u | u | 11µM*
O=C(NCCO)c1ccc2nc(Cc3cccc(Cl)c3)oc2c1 | 8% | x | u | 4% | x | 3%
CCn1c(C(=O)Nc2c(C)cccc2C)cc2sc(Cl)cc21 | x | x | x | x | -7% | -18%
O=C(COc1ccc(Cl)cc1Cl)NNC(=S)Nc1ccc(F)cc1 | -3% | x | -1% | 1% | x | 17µM*
Cc1ccc(COn2c(-c3ccc(Cl)cc3)nc3ccc([N+](=O)[O-])cc32)cc1 | u | -7% | 17% | u | u | 17µM*
OC(COc1ccc(OCc2ccccc2)cc1)CN1CCCCC1 (stereo not given) | u | 2% | 16µM* | 30% | 28% | u
CC(C)CCNC(=O)c1ccc2c(c1)N(Cc1ccccc1F)C(=O)c1ccccc1S2=O (stereo not given) | x | x | x | x | -1% | 6%
O=C(Nc1ccccc1Cl)c1csc(-c2cccnc2)n1 | 2.8µM* | x | 18% | 2.8µM* | x | 12µM*
COc1cccc(C=O)c1OCCCOc1cccc2cccnc12 | 4.5µM* | x | 18µM* | u | x | u
Cc1nnc(NC(=O)C2=COCCO2)s1 | 17% | x | u | 11% | x | -2%
c1ccc2c(c1)CCc1c(-c3ccncc3)n[nH]c1-2 | 18% | x | u | u | x | u
COc1ccc2c(c1)CCc1c(-c3noc4c3CCc3cc(OC)ccc3-4)noc1-2 | x | -1%[7.66 µM] | x | x | -10%[9.22 µM] | x
O=C(Cn1cc(SCc2ccc(C(F)(F)F)cc2)c2ccccc21)N1CCCCC1 | x | x | x | x | x | -14%
Nc1c(C(=O)NCCc2ccccc2)nnn1CC(=O)Nc1ccc(Cl)cc1 | x | x | x | x | x | 0%
O=C(CCc1ccccc1)N1CCc2c([nH]c3ccccc23)C1c1ccc(F)cc1 (stereo not given) | x | x | x | x | x | -4%
Cc1ccc(C)c(S(=O)(=O)c2cn(Cc3ccccc3)c3cc(F)c(F)cc3c2=O)c1 | x | x | x | x | -18% | -3%
Cc1ccc(-n2cc(CNCCN3CCOC3=O)c(-c3cccc(C)c3)n2)cc1 | -3% | 0% | 2% | -4% | x | -16%
O=C(COC(=O)c1ccccc1[N+](=O)[O-])c1ccc2c(c1)OCO2 | 0.32µM* | x | u | 0.32µM* | x | 0.019µM*
CCOc1ccccc1OCCCOc1ccc([N+](=O)[O-])cc1Cl | 0% | 1% | 0% | -4% | -23% | 9.5µM*
